Test results reported in PubChem BioAssay (EPA / NIEHS).
Records with an inconclusive call do not appear. Calls of active or inactive are those of the source. How the source made its calls: active means hit-call score of the fitted dose curve at least 0.9, where 1 is the maximum; inconclusive means response in the unintended direction; inactive means score below 0.9.

experiment: ACEA_AR_agonist_AUC_viability: ACEA Biosciences xCELLigence Real-Time Cell Analysis on Androgen Receptor Agonism for Viability (AID 2283775);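 on AC50: viability read 80 hours after compound addition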
Experimental: ACEA_AR_agonist is a cell-based, single-readout assay that uses 22Rv1, a human prostate cancer cell line, with measurements taken at 80 hours after chemical dosing in a 384-well plate, although TO5 and TO6 (mc0.srcf) used a 96-well plate. Differences in plate size can be ignored given data normalization.ACEA_AR_80hr is one of two assay component(s) measured or calculated from the ACEA_AR assay. It is designed to make measurements of real-time cell-growth kinetics, a form of growth reporter, as detected with electrical impedance signals by Real-Time Cell Electrode Sensor (RT-CES) technology.Data from the assay component ACEA_AR_AUC_viability was analyzed in the positive analysis fitting direction relative to DMSO as the negative control and baseline of activity. Using a type of growth reporter, loss-of-signal activity can be used to understand changes in the viability. Furthermore, this assay endpoint can be referred to as a secondary readout, because this assay has produced multiple assay endpoints where this one serves a viability function. To generalize the intended target to other relatable targets, this assay endpoint is annotated to the cell cycle intended target family, where the subfamily is cytotoxicity.
The xCELLigence system Multi-E-Plate stations were used to measure the time-dependent response to chemicals. Each compound was tested in an eight-point, 1:4 serial dilution series starting at a maximum final concentration of 100 uM. A maximum starting concentration of 0.5% DMSO was present in the 100 uM chemical samples and was diluted along with the test article dilution series. The screen was performed in biological duplicate using two separate, 96-well, E-Plates 96 for each dilution series (n = 2). Positive controls (MG132 and testosterone) and a negative control (assay media) were tested in quadruplicate on each testing plate. Then, 0.5% and 0.125% DMSO were tested in duplicates in each plate to serve as solvent controls for the 2 highest concentrations of testing compounds: 100 uM and 25 uM. Reference compounds were tested with 8 concentrations with 1:5 serial dilutions. All screening was carried out by ACEA Biosciences, Inc. (San Diego, CA). 22Rv1 cells purchased from ATCC were maintained in media supplemented with 10% fetal bovine serum (FBS). Before screening, 22Rv1 cells were preconditioned in assay medium. Cells were then detached and seeded in E-Plates 96 in assay medium. After overnight monitoring of growth once every hour, compounds were added to […] cells and remained in the medium until the end of the experiment. Cellular responses were then recorded once every 5 min for the first 5 h, and once every hour for an additional 100 h.

SMILES	outcome	AC50
CC(C)CCCCCCc1ccc(OCCOCCO)cc1	inactive	
CCCCCCCCc1ccc(S(=O)(=O)O)cc1	inactive	
CCCOCCO	inactive	
CCCCCCCC/C=C\CCCCCCCC(=O)OCC	inactive	
CC1CC(O)CC(C)(C)C1 (stereo not given)	inactive	
CCCCCCCCCCCCN1CCCCCC1=O	inactive	
CCc1cc(Cc2cc(CC)cc(C(C)(C)C)c2O)c(O)c(C(C)(C)C)c1		24.3 µM (active)
CCCCC(CC)COC(=O)c1ccc(O)cc1 (stereo not given)	inactive	
CCC(=O)O[C@@H]1C[C@H]2CC[C@]1(C)C2(C)C	inactive	
BrCc1cccc(Oc2ccccc2)c1	inactive	
O=C1NC2NC(=O)NC2N1 (stereo not given)	inactive	
C=C(C)[C@@H]1CC=C(C)C(=O)C1	inactive	
CS(=O)(=O)OCCCCOS(C)(=O)=O	inactive	
[O-]n1ccccc1=S.[O-]n1ccccc1=S.[Zn+2]		11.8 µM (active)
CS(C)=O	inactive	
CC(C)CCCCCCCCCCCCCCC(=O)O	inactive	
OC[C@H]1O[C@@H]2O[C@H]3[C@H](O)[C@@H](O)[C@@H](O[C@H]4[C@H](O)[C@@H](O)[C@@H](O[C@H]5[C@H](O)[C@@H](O)[C@@H](O[C@H]6[C@H](O)[C@@H](O)[C@@H](O[C@H]7[C@H](O)[C@@H](O)[C@@H](O[C@H]8[C@H](O)[C@@H](O)[C@@H](O[C@H]9[C@H](O)[C@@H](O)[C@@H](O[C@H]1[C@H](O)[C@H]2O)O[C@@H]9CO)O[C@@H]8CO)O[C@@H]7CO)O[C@@H]6CO)O[C@@H]5CO)O[C@@H]4CO)O[C@@H]3CO	inactive	
OCCc1ccccc1	inactive	
Nc1ccccc1[N+](=O)[O-]	inactive	
OCC(O)c1ccccc1 (stereo not given)	inactive	

SMILES	outcome	AC50
CCCCCCCCCCCCCC(=O)OCC(O)CO (stereo not given)	inactive	
CCC1(C)NC(=O)NC1=O (stereo not given)	inactive	
C[C@H]1O[C@@H](O[C@H]2[C@@H](O)C[C@H](O[C@H]3[C@@H](O)C[C@H](O[C@H]4CC[C@@]5(C)[C@H](CC[C@@H]6[C@@H]5C[C@@H](O)[C@]5(C)[C@@H](C7=CC(=O)OC7)CC[C@]65O)C4)O[C@@H]3C)O[C@@H]2C)C[C@H](O)[C@@H]1O		0.00928 µM (active)
COc1ccccc1N=Nc1c(S(=O)(=O)O)cc2cc(S(=O)(=O)O)cc(NC(C)=O)c2c1O	inactive	
CC1(C)C(=O)N(Cl)C(=O)N1Br	inactive	
COCCOCCOCCO	inactive	
CCCC(=O)OC(C)(C)Cc1ccccc1	inactive	
CCCCCCC(=O)c1ccccc1	inactive	
O=[N+]([O-])c1ccc(O)cc1C(F)(F)F		12.3 µM (active)
Cc1ccc(S(=O)(=O)Oc2ccc(N=Nc3ccc(-c4ccc(N=Nc5c(O)ccc6cc(S(=O)(=O)O)cc(S(=O)(=O)O)c56)c(C)c4)cc3C)cc2)cc1		7.03 µM (active)
CN1C(=O)c2ccccc2C1=O	inactive	
CCc1cc(C(C)(C)C)c(O)c(C(C)(C)C)c1	inactive	
Clc1ccc(C(c2ccccc2Cl)C(Cl)Cl)cc1 (stereo not given)	inactive	
c1ccc(Oc2ccccc2)cc1	inactive	
Cc1cc(=O)oc2cc(N(C)C)ccc12	inactive	
O=C1OC(=O)c2c(Cl)c(Cl)c(Cl)c(Cl)c21	inactive	
OCc1cccc(Oc2ccccc2)c1	inactive	
CC(CN=Cc1ccccc1O)N=Cc1ccccc1O (stereo not given)		6.64 µM (active)
CCCC(C)=O	inactive	
CCCCCCC(CO)CCCC (stereo not given)	inactive	
